In PubChem BioAssay:
Values without a mark were called inactive. No rule for the calls is given here.

Assay: inhibitors of hydroxyurea-induced Chk1 phosphorylation, primary screen, imaging, HeLa, phospho-Chk1 antibody, percent positive cells (AID 1186)
Conditions: hydroxyurea-induced phospho-Chk1 immunofluorescence imaging, higher = more signal

In order of falling z-score:
1. CN1C(=O)C2C=CC(C(O)c3ccc(Br)cc3)N(N(c3ccccc3)c3ccccc3)C2C1=O (stereo not given)  0.63
2. CCOC(=O)C1=CC[C@H]2C(=O)N(CC)C(=O)[C@@H]12  0.379
3. CCCCCCc1nc(CCCc2cc3c(c(CCCCCC)n2)[Si](C(C)C)(C(C)C)O[C@H]3c2ccccc2)cc2c1[Si](C(C)C)(C(C)C)O[C@H]2c1ccccc1  -0.0972
4. Cc1ccc(S[C@]2(C(=O)O)CC(=O)N(Cc3ccccc3)[C@@H]2c2ccc(CO)cc2I)cc1  -0.123
5. COC(=O)[C@@]1(Cc2ccccc2)[C@H]2c3cc(C(=O)N4CCCC4)n(Cc4ccccn4)c3C[C@H]2CN1C(=O)c1ccccc1  -0.161

Assay: inhibitors of hydroxyurea-induced Chk1 phosphorylation, primary screen, imaging, HeLa, phospho-Chk1 nuclear intensity (AID 1187); also: test concentration not given here
Conditions: hydroxyurea-induced phospho-Chk1 immunofluorescence imaging, higher = more signal

In order of falling z-score:
1. CN1C(=O)C2C=CC(C(O)c3ccc(Br)cc3)N(N(c3ccccc3)c3ccccc3)C2C1=O (stereo not given)  0.0215
2. CCOC(=O)C1=CC[C@H]2C(=O)N(CC)C(=O)[C@@H]12  -0.0238
3. Cc1ccc(S[C@]2(C(=O)O)CC(=O)N(Cc3ccccc3)[C@@H]2c2ccc(CO)cc2I)cc1  -0.134
4. CCCCCCc1nc(CCCc2cc3c(c(CCCCCC)n2)[Si](C(C)C)(C(C)C)O[C@H]3c2ccccc2)cc2c1[Si](C(C)C)(C(C)C)O[C@H]2c1ccccc1  -0.202
5. COC(=O)[C@@]1(Cc2ccccc2)[C@H]2c3cc(C(=O)N4CCCC4)n(Cc4ccccn4)c3C[C@H]2CN1C(=O)c1ccccc1  -0.295
